Laboratory results reported in the supplement of paper PMC3334620.
Whole data set: some 33,000 sequences, median “E-score (-0.5 to 0.5)” near -0.0014, cut for the highest 2% near 0.25. The sample holds the highest values, similar sequences and a random draw of the others, so the mix is not that of the screen.

biological target: T1, Cad1 (UniProt P24813); assay: PBM E-score (8-mer binding enrichment) (E-score (-0.5 to 0.5)); higher = stronger / more preferred TF binding; conditions: protein concentration: 100 nM; construct: GST-full length
T1 sequence: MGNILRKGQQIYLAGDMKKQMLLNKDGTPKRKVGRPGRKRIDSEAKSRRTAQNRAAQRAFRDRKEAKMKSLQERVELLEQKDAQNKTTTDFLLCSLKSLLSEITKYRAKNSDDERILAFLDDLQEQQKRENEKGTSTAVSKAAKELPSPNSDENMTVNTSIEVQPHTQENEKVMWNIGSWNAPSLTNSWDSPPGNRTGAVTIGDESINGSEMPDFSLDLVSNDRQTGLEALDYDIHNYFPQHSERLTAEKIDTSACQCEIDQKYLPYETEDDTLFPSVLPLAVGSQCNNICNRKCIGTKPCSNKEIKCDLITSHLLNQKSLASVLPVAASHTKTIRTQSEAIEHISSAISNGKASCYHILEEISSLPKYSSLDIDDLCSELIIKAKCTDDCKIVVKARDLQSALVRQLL
Protocol: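 Universal 'all 10-mer' protein binding microarrays (Agilent AMADID 015681) probed with GST-tagged S. cerevisiae TFs (full-length or DBD) made by in vitro transcription/translation (PURExpress), about 100-200 nM. Bound TF was detected with fluorescent anti-GST. Each ungapped 8-mer (which stands for itself and its reverse complement) is scored by the PBM enrichment score (E-score), a modified Wilcoxon-Mann-Whitney statistic from -0.5 to +0.5, computed with the Universal PBM Analysis Suite. Scale: above 0.35 generally sequence-specific binding.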

Going from GTCAGACA to AAGGTCGT, the “PBM E-score” value falls from 0.116 to 0.0718.

First: CCTAGACC
Second: GGTTAGAA
The “PBM E-score” value of the first is lower: -0.179 for the first, -0.111 for the second.

Compared with AAGCTCGA, AAGCTCGC is lower in “PBM E-score” value: 0.263 for the first, 0.224 for the second.

First: CAGCTCGA
Second: TTGGCAAA
The “PBM E-score” value of the first is lower: 0.0283 for the first, 0.121 for the second.

Going from ATAGATTG to GACCCGGC, the “PBM E-score” value falls from 0.0192 to -0.0968.

Going from GCTGAGCC to AACGCTTC, the “PBM E-score” value rises from -0.119 to -0.0949.

Compared with AATCAGCT, AATCAGCC is lower in “PBM E-score” value: 0.274 for the first, 0.0909 for the second.

First: AATCAGCA
Second: AATCAGCG
The “PBM E-score” value of the first is higher: 0.258 for the first, 0.211 for the second.

First: TATCAACA
Second: GATCAGCA
The “PBM E-score” value of the first is lower: 0.0364 for the first, 0.141 for the second.

Compared with AATCAACA, CATCAGCA is lower in “PBM E-score” value: 0.275 for the first, 0.01 for the second.

Going from GATCAACA to CGACAGCA, the “PBM E-score” value falls from 0.131 to 0.0252.

First: AGTTCAGA
Second: CAACATGA
The “PBM E-score” value of the first is lower: -0.104 for the first, 0.144 for the second.

First: CACTAGAA
Second: GTTTGTTA
The “PBM E-score” value of the first is lower: -0.0573 for the first, 0.202 for the second.

First: CTTTGTCC
Second: CTTTGTTA
The “PBM E-score” value of the first is lower: 0.058 for the first, 0.222 for the second.

First: GTTTGTCA
Second: CTTTGTCA
The “PBM E-score” value of the first is higher: 0.317 for the first, 0.278 for the second.

Going from GATTGTCA to AAGATTAG, the “PBM E-score” value rises from 0.117 to 0.144.

Going from GTCTGCGA to AGACCGGA, the “PBM E-score” value falls from 0.0486 to -0.062.

First: GTCGCGAA
Second: TTCGCGAA
The “PBM E-score” value of the first is lower: 0.0594 for the first, 0.343 for the second.

First: CTCGCGAC
Second: TCCGCGAA
The “PBM E-score” value of the first is lower: 0.15 for the first, 0.202 for the second.

First: ATCGCGAC
Second: GTCGCGAC
The “PBM E-score” value of the first is lower: 0.195 for the first, 0.391 for the second.

Going from GGGCCTCA to ATCATTTC, the “PBM E-score” value rises from -0.0631 to 0.136.

Compared with GGCTCATA, CAACAGGA is lower in “PBM E-score” value: 0.0877 for the first, -0.182 for the second.

Compared with ACCTCGGG, CTGCTTAA is higher in “PBM E-score” value: -0.173 for the first, 0.0117 for the second.

Going from ATGCTTAC to GCGCTTAC, the “PBM E-score” value rises from 0.112 to 0.299.

Going from CTGCTTAC to CCGCTTAC, the “PBM E-score” value falls from 0.276 to 0.184.

First: GCGCTTAA
Second: ACCGTATA
The “PBM E-score” value of the first is higher: 0.106 for the first, -0.00739 for the second.

First: CAAAAGAC
Second: ATCATAAC
The “PBM E-score” value of the first is lower: -0.00184 for the first, 0.273 for the second.

Compared with ATCATAAG, ATCATAAT is higher in “PBM E-score” value: 0.0855 for the first, 0.144 for the second.

First: CTTCGTTA
Second: AATTAAGA
The “PBM E-score” value of the first is lower: -0.0282 for the first, 0.104 for the second.

Going from AATTAATA to ACTTAATA, the “PBM E-score” value falls from 0.432 to 0.186.

Compared with AATTAATC, AATTAATG is higher in “PBM E-score” value: 0.227 for the first, 0.242 for the second.

First: AATTAATT
Second: AGCGAACA
The “PBM E-score” value of the first is higher: 0.285 for the first, 0.195 for the second.

Going from CGCCAACA to AAAAAAAC, the “PBM E-score” value falls from 0.157 to 0.121.

Going from CAAATGGG to CCATATCA, the “PBM E-score” value falls from 0.0861 to -0.00962.

First: GCATATCA
Second: TCATATCA
The “PBM E-score” value of the first is higher: 0.278 for the first, 0.0259 for the second.

Going from CCATGCAG to GCGGAAGC, the “PBM E-score” value rises from -0.0439 to 0.0712.

First: AGCGGCTC
Second: ACGGAAAC
The “PBM E-score” value of the first is lower: -0.0559 for the first, -0.0435 for the second.

First: ACGGATAA
Second: ACGGAAAT
The “PBM E-score” value of the first is lower: 0.0973 for the first, 0.288 for the second.

Going from ACGGAAAA to ACGGATAG, the “PBM E-score” value falls from 0.24 to 0.0118.

Going from ACGGATAT to AGGGTTGA, the “PBM E-score” value falls from 0.254 to -0.0586.

First: GGATCGAA
Second: CTTCTCGA
The “PBM E-score” value of the first is higher: 0.045 for the first, 0.0254 for the second.

First: ACGGCTGA
Second: CAGCCATG
The “PBM E-score” value of the first is higher: 0.0503 for the first, -0.077 for the second.

Going from CAAATATG to CTAATATA, the “PBM E-score” value rises from 0.135 to 0.239.

Compared with ATAATATA, CAAATATC is higher in “PBM E-score” value: 0.227 for the first, 0.261 for the second.

Going from TAAATATA to CAAATATA, the “PBM E-score” value falls from 0.277 to -0.0118.

First: AAAATATC
Second: GATAAATA
The “PBM E-score” value of the first is higher: 0.198 for the first, 0.123 for the second.

Going from TATAAATA to AAAATATA, the “PBM E-score” value falls from 0.25 to 0.208.

Compared with CATAAATA, GTAATATA is higher in “PBM E-score” value: 0.171 for the first, 0.327 for the second.
